# Test results from PubChem BioAssay (Tox21).
# Several values for one entry are separate records, joined by “and”; a condition that tells them apart may be missing. Identical values can stand only once. Inconclusive results are not listed. A call without a number means that no potency is given here. Activity calls are given as the source filed them. Calls follow the shape of the dose curve; as a rule, active = well fitted cell-killing curve with a large enough effect in the repeat runs; inconclusive = weak or mixed curves, or effect the other way; inactive = no such curve, though single readings can be large or run the other way.
# Test: qHTS assay for identifying genotoxic compounds that show differential cytotoxicity against isogenic chicken DT40 cell lines with known DNA damage response pathways - Rev3 mutant cell line (AID 743014); also: nearly all actives have a fitted effect of over 55% in size
# Conditions: chicken DT40 Rev3-/- viability, CellTiter-Glo, 40 h; series mostly up to 68.4 µM
# Description: National Center for Advancing Translational Sciences [NCATS]
# NIH Chemical Genomics Center [NCGC]
# U.S. Environmental Protection Agency [EPA]
# National Institutes of Environmental Health Sciences [NIEHS]
# National Toxicology Program [NTP]
# U.S. Food and Drug Administration [FDA]
# DNA repair pathways play a critical role in cellular homeostasis by repairing DNA damage induced by endogenous processes and xenobiotics. Isogenic chicken DT40 cell lines deficient in different DNA repair pathways can be used to identify genotoxic compounds and aid in characterizing the nature of the DNA damage induced. Two DNA repair-deficient cell lines with disrupted genes, Rad54/Ku70 or Rev3, were used to screen the Tox21 10K compound library. Possible genotoxicity was based on the presence of a significant increase in cytotoxicity in one or more of the DNA repair-deficient cell lines compared to that observed in the parental DNA repair-proficient cell line. CellTiter Glo viability assay (Promega, Madison, WI) was used to measure cell viability in these cells after compound treatment. This assay includes the data from the Rev3 mutant cell line.
# Tox21 Assay Protocol Summary:
# 300 DT40 mutant cells in 5 uL/well were dispensed into white, solid-bottom 1536-well plates using a Multidrop Combi (ThermoFisher Scientific, Waltham, MA) dispenser. After the assay plates were incubated at 37 C/5% CO2 for approximately 0.5 hour, 23 nL of compounds dissolved in DMSO, positive controls or DMSO only was transferred into the assay plate by a pintool work station (Kalypsys, San Diego, CA). The assay plates were incubated at 37 C/5% CO2 for 40 hours. After 5 uL per well of CellTiter-Glo reagent was added into each well of the assay plates, the plates were incubated for 30 min at room temperature and the luminescence intensity of the plates was measured using a ViewLux (PerkinElmer, Shelton, CT) plate reader.
# Potency is read from the fitted curve at half-maximal effect.
row,SMILES,Potency
1,CCC1(C)CC(=O)NC(=O)C1,inactive
2,Nc1ccc([N+](=O)[O-])cc1,13.3 µM (active)
3,C[C@H]1CC[C@]2(NC1)O[C@H]1C[C@H]3[C@@H]4CC[C@H]5C[C@@H](O)CC[C@]5(C)[C@H]4CC[C@]3(C)[C@H]1[C@@H]2C,inactive
4,c1ccc(C2(c3ccccc3)CC2C2=NCCN2)cc1 (stereo not given),inactive
5,CC(=O)OO,inactive
6,O=c1c2ccccc2[se]n1-c1ccccc1,8.41 µM (active)
7,CC[C@H]1[C@@H]2C[C@H]3[C@@H]4N(C)c5ccccc5[C@]45C[C@@H](C2[C@H]5O)N3[C@@H]1O (stereo not given in full),inactive
8,NC(=O)CN1CC(O)CC1=O (stereo not given),inactive
9,ClC1=C(Cl)[C@]2(Cl)[C@@H]3[C@@H](Cl)[C@H]4O[C@H]4[C@@H]3C1(Cl)C2(Cl)Cl,34.4 µM (active)
10,[H+].[H+].[Hg+2].[O-]B([O-])[O-].[c-]1ccccc1,0.531 µM (active)
11,O=C(Nc1ccccc1-c1ccc(Cl)cc1)c1cccnc1Cl,67.4 µM (active)
12,CCCC(=O)OC(C(Cl)(Cl)Cl)P(=O)(OC)OC (stereo not given),inactive
13,CC(N)Cc1ccc2c(c1)OCO2 (stereo not given),inactive
14,CC(=O)O[C@H]1C[C@H](O[C@H]2[C@@H](O)C[C@H](O[C@H]3[C@@H](O)C[C@H](O[C@H]4CC[C@@]5(C)[C@H](CC[C@@H]6[C@@H]5C[C@@H](O)[C@]5(C)[C@@H](C7=CC(=O)OC7)CC[C@]65O)C4)O[C@@H]3C)O[C@@H]2C)O[C@H](C)[C@H]1O[C@@H]1O[C@H](CO)[C@@H](O)[C@H](O)[C@H]1O,0.75 µM (active)
15,O=c1ccc2cc(O[C@@H]3O[C@H](CO)[C@@H](O)[C@H](O)[C@H]3O)c(O)cc2o1,inactive
16,CC(Cc1ccccc1)NC=O (stereo not given),inactive
17,CC(=O)OCC(=O)[C@H]1CC[C@H]2[C@@H]3CC[C@H]4C[C@H](O)CC[C@]4(C)[C@H]3C(=O)C[C@]12C,inactive
18,O=C(O)/C=C/C(=O)O,inactive
19,CN(C)CCCCCCN(C)C,inactive
20,Oc1cc[c]([Hg][Cl])cc1,750 nM (active) and 841 nM (active)

row,SMILES,Potency
1,CN1C(=O)CC(=O)N(c2ccccc2)c2cc(Cl)ccc21,inactive
2,NCC(O)c1cccc(O)c1 (stereo not given),inactive
3,CC(N)Cc1ccc(O)cc1 (stereo not given),inactive
4,Cc1nnc2n1-c1ccc(Cl)cc1C(c1ccccc1)=NC2,inactive
5,CCNCC(O)c1cccc(O)c1 (stereo not given),inactive
6,Clc1ccccc1-c1ccccc1Cl,inactive
7,COc1ccc2c3c1O[C@H]1[C@@H](O)C=C[C@H]4[C@@H](C2)NCC[C@@]341,inactive
8,OCC(c1ccc(Cl)cc1)c1ccc(Cl)cc1,1.93 µM (active)
9,CN1[C@H]2CC[C@@H]1[C@@H](C(=O)O)[C@@H](OC(=O)c1ccccc1)C2,inactive
10,CCCSc1cc(OC)c(CCN)cc1OC,0.258 µM (active)
11,C[C@]12CC[C@H]3[C@@H](CCC4=C(O)C(=O)CC[C@@H]43)[C@@H]1CC[C@@H]2OC(=O)CCC1CCCC1,inactive
12,c1csc(C2(N3CCCCC3)CCCCC2)c1,inactive
13,CN(C)[C@H](Cc1ccccc1)c1ccccc1,inactive
14,C[C@H]1[C@H]2Cc3ccc(O)cc3[C@]1(C)CCN2CCc1ccccc1,15.2 µM (active)
15,c1ccccc1,inactive
16,C[C@@H]1[C@@H]2Cc3ccc(O)cc3[C@@]1(C)CCN2CC1CC1,inactive
17,Cc1nnc2n1-c1sc(Br)cc1C(c1ccccc1Cl)=NC2,inactive
18,C/C=C(\CC)C(=O)NC(N)=O,inactive
19,C[C@H]1CC[C@]2(NC1)O[C@H]1C[C@H]3[C@@H]4CC[C@H]5C[C@@H](O[C@@H]6O[C@H](CO)[C@H](O[C@@H]7O[C@H](CO)[C@@H](O)[C@H](O[C@@H]8OC[C@@H](O)[C@H](O)[C@H]8O)[C@H]7O[C@@H]7O[C@H](CO)[C@@H](O)[C@H](O)[C@H]7O)[C@H](O)[C@H]6O)CC[C@]5(C)[C@H]4CC[C@]3(C)[C@H]1[C@@H]2C,2.37 µM (active)
20,CO/C=C(/C(=O)OC)c1ccccc1Oc1cc(Oc2ccccc2C#N)ncn1,0.103 µM (active)
